Two compounds from ChEMBL document CHEMBL2218924, “A broad activity screen in support of a chemogenomic map for kinase signalling research and drug discovery” (Biochem J, 2013) can be followed below.

Test [1] has as its target Death-associated protein kinase 1 (Homo sapiens) (UniProt P53355). Particulars: at 10 µM.
The target of test [2] is Death-associated protein kinase 2 (Homo sapiens) (UniProt Q9UIK4). Particulars: at 1 µM.
Test [3] has the same target. The note with it: at 10 µM.
For test [4], the target named is T1, Serine/threonine-protein kinase DCLK2 (Homo sapiens) (UniProt Q8N568).
T1 sequence (whole entry): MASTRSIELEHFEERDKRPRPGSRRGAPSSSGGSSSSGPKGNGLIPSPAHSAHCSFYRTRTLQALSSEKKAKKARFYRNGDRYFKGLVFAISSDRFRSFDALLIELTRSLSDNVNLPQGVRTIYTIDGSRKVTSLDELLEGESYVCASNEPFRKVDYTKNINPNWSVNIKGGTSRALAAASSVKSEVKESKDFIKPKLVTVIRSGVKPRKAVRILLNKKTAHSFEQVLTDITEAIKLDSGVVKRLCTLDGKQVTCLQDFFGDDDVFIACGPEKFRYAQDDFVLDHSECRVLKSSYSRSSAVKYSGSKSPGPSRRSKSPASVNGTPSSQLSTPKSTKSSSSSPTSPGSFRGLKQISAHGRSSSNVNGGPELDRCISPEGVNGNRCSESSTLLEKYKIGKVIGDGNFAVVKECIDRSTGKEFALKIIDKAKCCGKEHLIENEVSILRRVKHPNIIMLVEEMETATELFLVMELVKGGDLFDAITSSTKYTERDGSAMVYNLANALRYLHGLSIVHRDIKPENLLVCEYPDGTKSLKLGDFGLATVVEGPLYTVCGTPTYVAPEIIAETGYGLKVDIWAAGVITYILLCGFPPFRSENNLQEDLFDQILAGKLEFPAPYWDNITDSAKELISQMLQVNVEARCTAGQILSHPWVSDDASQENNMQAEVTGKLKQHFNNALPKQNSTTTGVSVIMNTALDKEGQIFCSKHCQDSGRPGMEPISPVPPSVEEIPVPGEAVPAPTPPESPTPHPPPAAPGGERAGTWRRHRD
Particulars: at 1 µM.

In test [5] the target is T1, Serine/threonine-protein kinase DCLK2 (Homo sapiens). Particulars: at 10 µM.
The target in test [6] is T2, Discoidin domain-containing receptor 2 (Homo sapiens) (UniProt Q16832).
T2 sequence (whole entry): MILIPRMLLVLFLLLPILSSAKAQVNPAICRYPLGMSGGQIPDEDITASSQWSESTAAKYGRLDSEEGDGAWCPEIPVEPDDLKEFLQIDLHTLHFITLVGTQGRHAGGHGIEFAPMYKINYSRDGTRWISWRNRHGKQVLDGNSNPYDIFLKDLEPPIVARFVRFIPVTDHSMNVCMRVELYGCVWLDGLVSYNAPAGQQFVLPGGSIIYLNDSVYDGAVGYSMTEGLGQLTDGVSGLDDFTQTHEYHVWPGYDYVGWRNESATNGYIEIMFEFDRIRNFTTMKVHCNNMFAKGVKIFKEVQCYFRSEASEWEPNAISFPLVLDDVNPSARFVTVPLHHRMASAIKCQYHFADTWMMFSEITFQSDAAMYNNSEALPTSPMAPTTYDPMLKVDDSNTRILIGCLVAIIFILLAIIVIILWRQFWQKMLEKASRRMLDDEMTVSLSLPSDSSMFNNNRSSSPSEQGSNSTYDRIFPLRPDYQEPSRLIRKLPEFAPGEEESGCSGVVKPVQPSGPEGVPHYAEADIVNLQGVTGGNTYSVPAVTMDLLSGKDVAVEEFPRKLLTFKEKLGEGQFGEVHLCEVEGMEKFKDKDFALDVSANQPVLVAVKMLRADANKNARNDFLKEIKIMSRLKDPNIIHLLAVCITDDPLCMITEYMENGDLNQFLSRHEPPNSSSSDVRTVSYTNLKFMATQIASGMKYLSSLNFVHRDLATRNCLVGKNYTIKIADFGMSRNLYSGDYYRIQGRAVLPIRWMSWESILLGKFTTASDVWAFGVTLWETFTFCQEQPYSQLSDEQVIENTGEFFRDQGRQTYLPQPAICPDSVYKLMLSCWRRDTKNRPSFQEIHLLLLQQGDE
Particulars: at 1 µM.

Test [7] addresses T2, Discoidin domain-containing receptor 2 (Homo sapiens). The note with it: at 10 µM.
The target in test [8] is T3, Myotonin-protein kinase (Homo sapiens) (UniProt Q09013).
T3 sequence (whole entry): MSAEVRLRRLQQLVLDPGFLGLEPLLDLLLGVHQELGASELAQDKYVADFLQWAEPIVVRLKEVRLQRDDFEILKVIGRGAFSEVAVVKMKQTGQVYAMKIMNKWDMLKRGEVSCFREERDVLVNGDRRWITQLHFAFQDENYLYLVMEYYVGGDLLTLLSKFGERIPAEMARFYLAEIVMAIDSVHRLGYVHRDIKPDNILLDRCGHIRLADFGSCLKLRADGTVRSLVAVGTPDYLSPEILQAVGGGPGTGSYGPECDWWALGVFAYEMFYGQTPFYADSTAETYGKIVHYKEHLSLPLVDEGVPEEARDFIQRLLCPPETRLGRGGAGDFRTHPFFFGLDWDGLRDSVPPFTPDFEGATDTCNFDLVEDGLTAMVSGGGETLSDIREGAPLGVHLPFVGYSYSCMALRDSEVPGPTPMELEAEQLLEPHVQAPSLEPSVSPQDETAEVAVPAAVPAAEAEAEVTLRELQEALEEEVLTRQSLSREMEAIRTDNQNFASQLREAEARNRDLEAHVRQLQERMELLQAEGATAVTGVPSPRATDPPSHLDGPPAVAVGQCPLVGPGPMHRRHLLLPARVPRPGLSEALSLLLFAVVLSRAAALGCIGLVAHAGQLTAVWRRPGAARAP
Particulars: at 1 µM.

Test [9] concerns the target T3, Myotonin-protein kinase (Homo sapiens). Particulars: at 10 µM.
Test [10] has as its target T4, Serine/threonine-protein kinase 17A (Homo sapiens) (UniProt Q9UEE5).
T4 sequence (whole entry): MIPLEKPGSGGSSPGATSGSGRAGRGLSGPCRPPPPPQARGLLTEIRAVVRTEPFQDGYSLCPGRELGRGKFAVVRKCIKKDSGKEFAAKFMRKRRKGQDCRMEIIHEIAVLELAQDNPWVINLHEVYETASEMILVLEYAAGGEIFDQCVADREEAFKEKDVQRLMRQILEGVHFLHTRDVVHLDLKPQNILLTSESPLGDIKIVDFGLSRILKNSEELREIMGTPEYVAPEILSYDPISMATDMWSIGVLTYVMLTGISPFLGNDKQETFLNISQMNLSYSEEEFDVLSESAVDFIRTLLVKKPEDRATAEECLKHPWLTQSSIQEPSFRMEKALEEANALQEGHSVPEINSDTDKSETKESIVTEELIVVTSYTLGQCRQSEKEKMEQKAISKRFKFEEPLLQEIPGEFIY
Particulars: at 1 µM.

Test [11] concerns the target T4, Serine/threonine-protein kinase 17A (Homo sapiens). Particulars: at 10 µM.
Test [12] concerns the target T5, Dual specificity tyrosine-phosphorylation-regulated kinase 2 (Homo sapiens) (UniProt Q92630).
T5 sequence (whole entry): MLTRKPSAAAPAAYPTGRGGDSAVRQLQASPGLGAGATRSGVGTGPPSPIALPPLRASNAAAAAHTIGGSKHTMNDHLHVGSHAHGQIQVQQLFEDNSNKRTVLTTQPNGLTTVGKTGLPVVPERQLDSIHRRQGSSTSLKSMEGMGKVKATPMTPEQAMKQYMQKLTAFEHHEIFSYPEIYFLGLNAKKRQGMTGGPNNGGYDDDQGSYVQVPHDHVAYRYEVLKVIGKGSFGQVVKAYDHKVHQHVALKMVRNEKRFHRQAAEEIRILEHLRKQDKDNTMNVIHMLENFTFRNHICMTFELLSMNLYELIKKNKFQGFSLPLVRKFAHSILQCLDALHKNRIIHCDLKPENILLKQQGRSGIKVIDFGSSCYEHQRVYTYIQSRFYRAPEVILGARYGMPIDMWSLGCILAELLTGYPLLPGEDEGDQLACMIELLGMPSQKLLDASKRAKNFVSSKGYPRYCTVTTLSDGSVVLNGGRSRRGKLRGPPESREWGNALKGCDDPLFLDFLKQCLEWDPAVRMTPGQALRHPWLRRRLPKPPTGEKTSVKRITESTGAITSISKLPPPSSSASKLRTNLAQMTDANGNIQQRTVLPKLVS
Particulars: at 1 µM.

Test [13] addresses T5, Dual specificity tyrosine-phosphorylation-regulated kinase 2 (Homo sapiens). Particulars: at 10 µM.
For test [14], the target named is Epidermal growth factor receptor (Homo sapiens) (UniProt P00533). Particulars: at 1 µM.
Test [15] has the same target. Particulars: at 10 µM.
Test [16] has as its target T6, Ephrin type-A receptor 1 (Homo sapiens) (UniProt P21709).
T6 sequence (whole entry): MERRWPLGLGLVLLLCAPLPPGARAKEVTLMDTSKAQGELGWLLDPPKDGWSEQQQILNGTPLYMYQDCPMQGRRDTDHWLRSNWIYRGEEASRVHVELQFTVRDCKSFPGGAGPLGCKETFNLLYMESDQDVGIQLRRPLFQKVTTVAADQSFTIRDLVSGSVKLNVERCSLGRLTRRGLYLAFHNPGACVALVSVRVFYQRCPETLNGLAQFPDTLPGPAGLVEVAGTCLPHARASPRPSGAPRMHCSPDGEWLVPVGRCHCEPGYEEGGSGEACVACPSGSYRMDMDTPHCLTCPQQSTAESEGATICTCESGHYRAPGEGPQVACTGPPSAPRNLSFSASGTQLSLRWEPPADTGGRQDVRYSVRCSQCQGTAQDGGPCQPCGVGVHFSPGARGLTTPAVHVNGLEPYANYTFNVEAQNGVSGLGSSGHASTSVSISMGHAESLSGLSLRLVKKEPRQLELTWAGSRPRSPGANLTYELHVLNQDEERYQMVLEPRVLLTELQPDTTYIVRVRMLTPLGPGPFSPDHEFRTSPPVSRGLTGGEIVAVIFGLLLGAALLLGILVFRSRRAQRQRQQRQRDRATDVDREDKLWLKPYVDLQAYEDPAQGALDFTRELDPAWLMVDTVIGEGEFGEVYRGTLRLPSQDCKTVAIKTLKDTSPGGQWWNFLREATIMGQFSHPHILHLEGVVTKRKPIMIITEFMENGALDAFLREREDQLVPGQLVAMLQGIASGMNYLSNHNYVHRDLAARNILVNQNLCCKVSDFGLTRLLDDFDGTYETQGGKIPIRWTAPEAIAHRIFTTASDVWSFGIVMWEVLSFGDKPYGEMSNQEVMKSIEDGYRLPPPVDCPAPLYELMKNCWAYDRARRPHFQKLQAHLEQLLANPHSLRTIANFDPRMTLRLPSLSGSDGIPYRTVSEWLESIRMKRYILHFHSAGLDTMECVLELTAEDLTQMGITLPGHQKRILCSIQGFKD
Particulars: at 1 µM.

In test [17] the target is T6, Ephrin type-A receptor 1 (Homo sapiens). The note with it: at 10 µM.
Test [18] concerns the target Ephrin type-A receptor 2 (Homo sapiens) (UniProt P29317). The note with it: at 1 µM.
For test [19] the target is unchanged. The note with it: at 10 µM.
Test [20] concerns the target T7, Ephrin type-A receptor 3 (Homo sapiens) (UniProt P29320).
T7 sequence (whole entry): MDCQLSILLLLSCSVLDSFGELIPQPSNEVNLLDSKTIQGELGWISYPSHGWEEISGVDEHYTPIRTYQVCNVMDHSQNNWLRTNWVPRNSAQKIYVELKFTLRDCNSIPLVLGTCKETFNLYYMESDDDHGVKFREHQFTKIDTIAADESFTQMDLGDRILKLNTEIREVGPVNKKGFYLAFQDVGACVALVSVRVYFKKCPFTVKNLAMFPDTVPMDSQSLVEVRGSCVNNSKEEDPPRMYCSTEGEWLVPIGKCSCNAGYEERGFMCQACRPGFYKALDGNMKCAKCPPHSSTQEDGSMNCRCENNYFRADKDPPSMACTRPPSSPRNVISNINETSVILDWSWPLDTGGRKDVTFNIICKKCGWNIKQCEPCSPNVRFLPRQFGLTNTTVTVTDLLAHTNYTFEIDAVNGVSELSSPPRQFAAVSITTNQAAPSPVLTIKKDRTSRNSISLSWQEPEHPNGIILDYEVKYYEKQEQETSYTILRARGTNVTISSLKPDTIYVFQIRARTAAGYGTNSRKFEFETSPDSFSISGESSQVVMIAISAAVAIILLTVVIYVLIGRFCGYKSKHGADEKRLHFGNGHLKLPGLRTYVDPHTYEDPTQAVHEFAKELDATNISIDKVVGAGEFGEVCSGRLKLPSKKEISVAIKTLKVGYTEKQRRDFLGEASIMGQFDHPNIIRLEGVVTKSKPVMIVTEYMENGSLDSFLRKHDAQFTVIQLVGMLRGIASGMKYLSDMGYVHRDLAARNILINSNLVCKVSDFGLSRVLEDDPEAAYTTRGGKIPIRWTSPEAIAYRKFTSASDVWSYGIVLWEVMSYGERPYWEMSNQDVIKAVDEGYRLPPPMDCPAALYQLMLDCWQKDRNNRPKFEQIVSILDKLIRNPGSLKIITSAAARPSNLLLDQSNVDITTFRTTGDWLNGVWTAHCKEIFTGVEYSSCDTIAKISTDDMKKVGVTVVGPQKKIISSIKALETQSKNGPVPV
Particulars: at 1 µM.

Death-associated protein kinase 2 (Homo sapiens), sequence (Q9UIK4 whole entry, looked up): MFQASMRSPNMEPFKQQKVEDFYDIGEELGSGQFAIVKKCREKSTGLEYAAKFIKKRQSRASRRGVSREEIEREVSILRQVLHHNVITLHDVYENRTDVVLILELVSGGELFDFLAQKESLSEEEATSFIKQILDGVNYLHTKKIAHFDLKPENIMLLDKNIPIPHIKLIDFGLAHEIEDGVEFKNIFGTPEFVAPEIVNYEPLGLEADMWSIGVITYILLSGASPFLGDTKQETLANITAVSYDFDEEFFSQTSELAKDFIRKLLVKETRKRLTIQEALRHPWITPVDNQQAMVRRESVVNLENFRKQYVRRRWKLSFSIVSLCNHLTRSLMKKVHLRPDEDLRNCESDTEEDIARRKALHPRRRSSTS
Epidermal growth factor receptor (Homo sapiens), sequence (P00533 whole entry): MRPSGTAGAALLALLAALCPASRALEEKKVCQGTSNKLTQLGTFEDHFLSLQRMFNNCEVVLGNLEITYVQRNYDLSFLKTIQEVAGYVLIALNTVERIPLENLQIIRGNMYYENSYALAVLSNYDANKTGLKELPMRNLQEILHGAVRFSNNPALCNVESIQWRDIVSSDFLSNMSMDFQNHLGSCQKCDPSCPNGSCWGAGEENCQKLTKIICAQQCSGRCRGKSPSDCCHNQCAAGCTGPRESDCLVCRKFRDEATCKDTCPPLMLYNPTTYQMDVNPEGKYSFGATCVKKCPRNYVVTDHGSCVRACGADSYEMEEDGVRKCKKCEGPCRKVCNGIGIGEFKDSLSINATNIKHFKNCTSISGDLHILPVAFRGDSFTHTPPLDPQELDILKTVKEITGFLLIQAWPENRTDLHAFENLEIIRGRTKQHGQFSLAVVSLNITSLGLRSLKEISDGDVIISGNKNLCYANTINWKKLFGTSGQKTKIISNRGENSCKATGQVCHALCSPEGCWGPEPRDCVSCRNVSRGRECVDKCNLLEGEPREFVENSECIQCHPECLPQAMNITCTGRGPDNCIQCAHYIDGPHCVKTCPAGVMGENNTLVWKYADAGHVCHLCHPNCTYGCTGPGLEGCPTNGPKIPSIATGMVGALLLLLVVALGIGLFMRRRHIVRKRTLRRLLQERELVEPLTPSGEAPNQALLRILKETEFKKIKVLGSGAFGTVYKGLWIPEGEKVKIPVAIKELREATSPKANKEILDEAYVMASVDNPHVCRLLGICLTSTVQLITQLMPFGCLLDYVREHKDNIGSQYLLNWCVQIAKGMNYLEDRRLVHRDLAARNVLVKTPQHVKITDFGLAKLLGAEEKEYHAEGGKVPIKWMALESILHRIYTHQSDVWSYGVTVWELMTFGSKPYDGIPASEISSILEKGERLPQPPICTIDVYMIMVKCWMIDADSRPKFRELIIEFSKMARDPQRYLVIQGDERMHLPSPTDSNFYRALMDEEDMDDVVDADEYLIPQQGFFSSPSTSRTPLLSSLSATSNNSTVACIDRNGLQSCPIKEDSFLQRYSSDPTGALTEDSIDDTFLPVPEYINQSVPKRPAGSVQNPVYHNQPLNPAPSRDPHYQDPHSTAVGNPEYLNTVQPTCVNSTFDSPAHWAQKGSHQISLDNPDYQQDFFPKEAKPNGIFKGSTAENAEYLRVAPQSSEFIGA
Ephrin type-A receptor 2 (Homo sapiens), sequence (P29317 whole entry): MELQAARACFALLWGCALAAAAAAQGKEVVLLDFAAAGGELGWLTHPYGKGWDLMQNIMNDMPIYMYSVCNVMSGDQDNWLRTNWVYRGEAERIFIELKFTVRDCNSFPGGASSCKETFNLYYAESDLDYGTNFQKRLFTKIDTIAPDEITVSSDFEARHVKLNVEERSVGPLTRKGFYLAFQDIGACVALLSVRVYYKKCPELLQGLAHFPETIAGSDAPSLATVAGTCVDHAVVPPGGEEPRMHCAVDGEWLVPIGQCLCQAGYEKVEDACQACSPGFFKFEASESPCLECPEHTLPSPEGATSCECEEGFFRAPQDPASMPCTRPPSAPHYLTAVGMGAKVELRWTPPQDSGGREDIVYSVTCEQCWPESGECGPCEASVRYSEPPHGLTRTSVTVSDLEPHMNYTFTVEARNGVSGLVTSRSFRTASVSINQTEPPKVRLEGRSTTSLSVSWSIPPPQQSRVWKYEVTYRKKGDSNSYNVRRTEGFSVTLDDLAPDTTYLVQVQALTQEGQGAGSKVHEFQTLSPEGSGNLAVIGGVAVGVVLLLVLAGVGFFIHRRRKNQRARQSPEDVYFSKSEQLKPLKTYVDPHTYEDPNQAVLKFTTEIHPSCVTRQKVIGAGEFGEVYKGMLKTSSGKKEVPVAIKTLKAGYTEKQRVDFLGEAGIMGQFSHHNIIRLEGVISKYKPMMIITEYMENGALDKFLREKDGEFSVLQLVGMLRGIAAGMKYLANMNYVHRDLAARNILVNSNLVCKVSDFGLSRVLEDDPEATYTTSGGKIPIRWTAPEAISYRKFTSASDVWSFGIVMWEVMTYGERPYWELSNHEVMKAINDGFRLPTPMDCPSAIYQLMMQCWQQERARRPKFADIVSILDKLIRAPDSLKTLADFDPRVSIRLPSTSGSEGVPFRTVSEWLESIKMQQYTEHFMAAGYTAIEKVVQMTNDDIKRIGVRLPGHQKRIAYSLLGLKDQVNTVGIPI
Death-associated protein kinase 1 (Homo sapiens), sequence (P53355 whole entry, looked up): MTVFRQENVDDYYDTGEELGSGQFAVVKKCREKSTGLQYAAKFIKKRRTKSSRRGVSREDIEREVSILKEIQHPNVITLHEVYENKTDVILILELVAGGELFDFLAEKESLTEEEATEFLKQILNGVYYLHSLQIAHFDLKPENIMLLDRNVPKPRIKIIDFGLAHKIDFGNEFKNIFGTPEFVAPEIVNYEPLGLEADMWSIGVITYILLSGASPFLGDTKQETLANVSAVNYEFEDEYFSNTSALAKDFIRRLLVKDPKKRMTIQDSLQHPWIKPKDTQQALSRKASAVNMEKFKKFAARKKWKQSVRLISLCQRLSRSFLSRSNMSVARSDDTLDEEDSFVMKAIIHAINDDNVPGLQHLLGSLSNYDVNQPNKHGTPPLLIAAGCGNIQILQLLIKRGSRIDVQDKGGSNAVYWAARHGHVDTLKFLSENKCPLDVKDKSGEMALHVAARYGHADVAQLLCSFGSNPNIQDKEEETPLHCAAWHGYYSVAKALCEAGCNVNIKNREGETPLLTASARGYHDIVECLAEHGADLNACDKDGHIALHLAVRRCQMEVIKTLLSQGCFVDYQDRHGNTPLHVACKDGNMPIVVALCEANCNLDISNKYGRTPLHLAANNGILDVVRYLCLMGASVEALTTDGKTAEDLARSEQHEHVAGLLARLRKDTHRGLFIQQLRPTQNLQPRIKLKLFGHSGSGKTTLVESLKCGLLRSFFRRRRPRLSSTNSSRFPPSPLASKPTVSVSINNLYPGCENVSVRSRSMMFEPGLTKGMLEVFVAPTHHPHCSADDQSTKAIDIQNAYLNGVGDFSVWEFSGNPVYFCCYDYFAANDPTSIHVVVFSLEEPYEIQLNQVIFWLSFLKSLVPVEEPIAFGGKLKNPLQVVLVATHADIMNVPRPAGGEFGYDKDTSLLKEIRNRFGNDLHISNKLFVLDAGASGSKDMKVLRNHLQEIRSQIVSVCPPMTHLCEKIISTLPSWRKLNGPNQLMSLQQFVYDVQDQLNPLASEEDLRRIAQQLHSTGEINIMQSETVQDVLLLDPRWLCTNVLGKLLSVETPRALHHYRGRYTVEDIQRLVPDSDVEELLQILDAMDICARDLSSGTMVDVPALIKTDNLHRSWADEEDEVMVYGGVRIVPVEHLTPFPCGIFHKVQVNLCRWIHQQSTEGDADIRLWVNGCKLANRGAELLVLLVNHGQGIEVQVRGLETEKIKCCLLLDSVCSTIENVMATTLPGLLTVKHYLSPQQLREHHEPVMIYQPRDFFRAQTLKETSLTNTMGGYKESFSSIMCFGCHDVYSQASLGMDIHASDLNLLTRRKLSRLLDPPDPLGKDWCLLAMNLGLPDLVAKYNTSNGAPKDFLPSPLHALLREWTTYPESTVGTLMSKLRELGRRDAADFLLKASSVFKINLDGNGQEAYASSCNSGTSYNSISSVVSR

Broadly, the residual activity is the signal under treatment as a percentage of the control signal. Consider `CCN(CC)CCCCN1c2ccccc2Oc2ccc(Cl)cc21`, for which the residual activity in test [1] turned out to be 99%; in test [2] it was 111%; in test [3], 109%; in test [4] it was 96%; in test [5], 104%; in test [6] it was 115%. Further, the residual activity was 90% in test [7]; 120% in test [8]; 136% in test [9]; 124% in test [10]; 138% in test [11]; 105% in [12]. Also, the residual activity in test [13] came out at 103%; in test [14], 124%; in test [15], 127%; in test [16], 102%; in [17], 124%; in test [18], 108%. The residual activity in test [19] was found to be 109%; in [20], 113%.

Regarding `O=[N+]([O-])c1ccc(-c2nc(-c3ccc(F)cc3)c(-c3ccncc3)[nH]2)cc1`, the residual activity in test [1] is 65%; in test [2], 108%; in [3], 101%; in test [4], 117%; in test [5], 111%; in test [6] it was 77%. Moreover, the residual activity in test [7] came to 52%; in [8], 96%; in test [9] it was 93%; in [10], 116%; in [11] it was 104%; in [12], 100%. Moreover, the residual activity in test [13] worked out at 91%; in [14], 87%; in [15], 95%; in test [16], 83%; in test [17], 92%; in [18], 89%. The figures for the residual activity in [19] and in test [20] were 97% and 99%, respectively.
